Screens from PubChem BioAssay.
LDHA inh = qHTS assay for inhibitors of human lactate dehydrogenase. L-lactate dehydrogenase A chain (Homo sapiens), P00338. purified LDHA, NADH/diaphorase-resazurin fluorescence; active compounds read low. activity change, % (values are at about 110 or 230 µM). hit rate 0.15% among 480,000; in the data active means activity change below about -30%; inconclusive means mostly about -25% to -30%;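 further: plate controls were DMSO wells for no effect and wells without enzyme for full effect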
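Enzyme activity of human lactate dehydrogenase 5 (2 nM; 0.06 mM NADH, 0.2 mM pyruvate, 5 min, RT) is measured via a resazurin/diaphorase fluorescence readout of residual NADH.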
PI4K2A block = qHTS for small molecular inhibitors of PI4K2A | purified PI4K2A, ADP-Glo luminescence, 1 h; active compounds read low | activity change, negative = inhibition, % at 76.9 µM | hit rate 0.13% among 420,000; in the data active means activity change below about -50%; inconclusive means mostly about -30% to -49%;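 further: -100% = wells without enzyme as full effect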
Target sequence (Q9BTU6 whole entry, looked up): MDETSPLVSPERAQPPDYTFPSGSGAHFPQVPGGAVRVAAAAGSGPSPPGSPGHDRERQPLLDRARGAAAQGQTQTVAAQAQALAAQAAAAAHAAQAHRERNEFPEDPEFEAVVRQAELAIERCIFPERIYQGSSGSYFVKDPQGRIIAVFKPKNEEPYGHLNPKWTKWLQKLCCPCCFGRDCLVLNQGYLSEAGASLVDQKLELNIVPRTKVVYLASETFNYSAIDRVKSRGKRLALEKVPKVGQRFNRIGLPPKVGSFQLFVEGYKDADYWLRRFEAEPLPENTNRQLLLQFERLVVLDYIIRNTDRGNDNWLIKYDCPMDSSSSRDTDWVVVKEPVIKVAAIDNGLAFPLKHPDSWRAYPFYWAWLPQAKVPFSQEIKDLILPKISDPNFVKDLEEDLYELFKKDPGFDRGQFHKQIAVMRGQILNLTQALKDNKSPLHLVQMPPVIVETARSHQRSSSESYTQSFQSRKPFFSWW
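ADP-Glo luminescence measured ADP generated by PI4K2A enzyme (4 ug/mL before mixing) with 1.2 mM PI substrate (pre-mix) and 300 microM ATP (pre-mix). Tris pH7.5 buffer with MgCl2, Triton X-100; 1 h reaction at ambient temperature.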
DRD3 agonist = qHTS of D3 Dopamine Receptor Agonist: qHTS | D(3) dopamine receptor (Homo sapiens), P35462 | D3R DiscoveRx beta-arrestin cells, luminescence, 90 min | max activation, % | hit rate 0.58% among 410,000 | AID 652048, 2013; in the data active means max activation above about 30%; further: 0% is about no effect
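Cells at 1500/well, incubated overnight, then treated with pinned compounds (dopamine as control) for 90 min at 37 degrees C. DiscoveRx reagent added for 30 - 60 minutes at room temperature; luminescence read.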
Akt phos inh = HTS Assay for Inhibitors of Akt Phophorylation: Primary Screen | activity change, % for hits at 50 µM | AID 651550, 2012 | hit rate 0.32% among 360,000 | Neuro2A IGF-stimulated pAkt S473 HTRF, 20 min; active compounds read low; in the data active means activity change below about -80%; inconclusive means mostly about -51% to -80%; further: on the % scale 0 is the no-effect control and ±100 the full control effect
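Neuro2A cells (4,500/well, DMEM with 0.5% FBS) were treated with compound at a single 50 µM final concentration, stimulated with 6 nM IGF for 20 min at 37 °C, and lysed. Phospho-Akt Ser473 was read by HTRF as 665/615 ratio ×10^4.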
RGS4 inh = Inhibitors of Regulator of G Protein Signaling (RGS) 4: qHTS. Regulator of G-protein signaling 4 (Homo sapiens), P49798. Transcreener GDP fluorescence polarization, RGS4-accelerated GTP hydrolysis. Potency, µM (doses to about 114 µM), for the others: at the highest dose activity change, negative = inhibition, actives largely listed as inhibitors. hit rate 0.039% among 390,000; active means well fitted inhibition curve with a large enough effect; inconclusive means small, poorly fitted or top-dose-only effect; inactive means no such curve, though single readings can be large or run the other way; further: potency means the concentration at half of the fitted maximal effect; on the % scale 0 is the no-effect control and ±100 the full control effect; nearly all actives have a fitted effect of over 75% in size
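MLSMR compounds (23 nl, pin-transferred) preincubated 10 min at room temperature with a 500nM (2x) first reagent, then RGS4 at 900nM (2x) plus Transcreener GDP mix added; fluorescence polarization (620/688 nm) read before and after 90 min at 30 °C.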
D3 antag = qHTS of D3 Dopamine Receptor Antagonist: qHTS. D(3) dopamine receptor (Homo sapiens), P35462. hit rate 2.5% among 360,000. AID 652054, 2013. D3R cells, DiscoveRx beta-arrestin luminescence, antagonist mode; active compounds read low. max response, negative = inhibition, %; in the data active means max response below about -50%; inconclusive means no clear call, values can overlap the other calls; further: on the % scale 0 is the no-effect control and ±100 the full control effect
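Cells plated overnight at 1500 cells/well, then exposed to library compounds with dopamine controls for 90 minutes at 37 degrees C. DiscoveRx reagent added for 30–60 minutes at room temperature; luminescence read, quantitative HTS format.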
* marks the source's active call; other numbers are inactive results; i = inactive; ? = inconclusive; / = no result shown; [ ] = dose if it differs, or a comment. Sampled rows, rich in hits. Any-hit rate of the full collection: about 2.8%.

SMILES | LDHA inh | PI4K2A block | DRD3 agonist | Akt phos inh | RGS4 inh | D3 antag
Cc1ccc(NC(=S)NC2CCN(Cc3ccccc3)CC2)c(C)c1 | 0 | 8 | -23 | i | 3% | ?
CCCCCCSc1cc(-c2nc3ccc(Cl)cn3c2NCCCC)ccc1OC | 1 | -2 | 26 | i | -7% | 50
O=c1c2ccccc2ncn1CCCSc1ccccc1 | 3 | -11 | 0 | i | 8% | -54*
CCCSc1nn(CCN(C)C)c2nc3sc4c(c3c(=O)n12)CCCCC4 | -22 | / | / | / | / | /
O=C(O)c1cccc(N/N=C(\N=Nc2ccccc2)c2ccccc2)c1 | 1 | -18 | -9 | i | -24% | -11
O=C(CSc1ccc2c(c1)OCCO2)Nc1ccc(Br)cc1 | 1 | 0 | 7 | i | -8% | -63*
CCN1CCN(c2nc(Nc3ccccc3F)nc(N)c2[N+](=O)[O-])CC1 | 1 | 3 | -17 | i | -9% | -63*
Cc1ccc([C@H]2C(C(=O)O)=CC[C@@H](c3ccc(Cl)cc3)N2S(=O)(=O)c2ccc(C)cc2)cc1 | 7 | 1 | -8 | i | -16% | -51*
COc1ccc(CCC(=O)O)cc1Br | -1 | / | / | / | / | /
COC(=O)C1=C(C(=O)OC)[C@@]2([C@H](Cc3ccc(C)cc3)Nc3ccccc3)C=C[C@@H]1O2 | / | -1 | / | / | / | /
COc1ccc(/C=C2/SC(=S)N(c3ccc(S(=O)(=O)Nc4nccs4)cc3)C2=O)cc1 | -6 | -1 | 16 | i | -36% | -54*
CCn1nc(C(=O)OCC(=O)c2c[nH]c3ccccc23)c2ccccc2c1=O | 5 | -6 | 2 | i | -14% | 14
COC(=O)c1ccc(C(=O)OC)c(NC(=O)COC(=O)CCOc2ccc(C)cc2)c1 | -7 | 5 | 2 | i | -5% | -62*
CCN(CC)C(=O)c1sc(NC(=O)Cc2ccccc2)c(C#N)c1C | -4 | -10 | 5 | -115%* | 4% | ?
Cc1cnc(C(=O)OCC(=O)c2ccc3ccccc3c2)cn1 | 1 | / | / | / | / | /
O=c1c2ccccc2ncn1CCCSc1ccc(Cl)cc1 | -2 | 2 | 0 | i | -22% | 11
Cc1ccc(C(=O)OCCN2CCN(c3ncc(C(F)(F)F)cc3Cl)CC2)cc1 | 0 | 1 | -16 | i | 23% | -83*
O=[N+]([O-])c1ccc(N/N=C/c2sc(N3CCOCC3)nc2-c2ccccc2)c(S(=O)(=O)Nc2ccc(Cl)cc2)c1 | -3 | 0 | -29 | i | -12% | -70*
N=C(N)SCc1nc2ccccc2c(=O)n1-c1ccccc1Cl | -4 | 1 | -3 | i | -36% | 19
Cc1ccc(CNC(=O)c2cc3c(s2)CS(=O)(=O)C3)cc1 | -3 | 8 | -4 | i | -3%[56.9 µM] | -7
CC1(C)Nc2ccc(O)cc2-c2c1ssc2=S | 21 | ? | 1 | i | -49% | 0
CCN(CC)S(=O)(=O)c1ccc(C(=O)Nc2cccc(C)c2)cc1 | 4 | 2 | -10 | i | -25% | -83*
COc1ccc(NC(=O)N[C@@H](CCSC)C(=O)O)cc1Cl | -9 | 2 | -8 | -115%* | 7% | 0
CCN1CCN(C(=O)/C=C/c2ccc(C)cc2)CC1 | -17 | -5 | -7 | i | 8% | -2
Cc1ccc(NC(=O)C(=O)c2c(C)[nH]c3ccccc23)cc1Cl | -4 | / | / | / | / | /
Cc1c(CCC(=O)NCCc2ccccc2F)c(=O)oc2c(C)c(O)ccc12 | 5 | / | / | / | / | /
Cc1cc(C)c(C)c(OCC(O)CN2CCN(c3ccccn3)CC2)c1 (configuration not stated) | 1 | 1 | 63* | i | 7% | -20
